# Source: PubChem BioAssay (several laboratories)
# Only some compounds are listed: those with a hit (about 4.8% of all), similar ones and a draw of the others.
# Beta cell apopt: inhibitors of cytokine-induced beta cell apoptosis, primary screen, luminescence; INS-1E cytokine-induced death, ATP luminescence, 48 h; percent of positive-control rescue, neutral wells zero; protection from apoptosis, % (test concentration not listed); 0.8% of 300,000 active; AID 435005, 2010;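 active = Every replicate reaches about 75%, or at least half do and their mean reaches it too, limit read from the data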;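 note: 0% = cytokine-treated negative control wells and 100% = positive control rescue; higher means more ATP so stronger rescue from cytokine killing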
# CSC inhib: cancer stem cell viability inhibitors, primary screen, luminescence; cancer stem cell-like cells viability; inhibition, % at 7.5 µM; 1.1% of 300,000 active; AID 2717, 2010; in the data active = inhibition above about 75%; tested in HMLE shEcad cells
# Mdm2-MdmX inh: inhibitors of human Mdm2-MdmX association, primary screen, cell-based, luminescence, split luciferase, SaOS-2, uHTS. SaOS-2 split-luciferase Mdm2/MdmX complementation. inhibition, % at 8 µM. 3% of 330,000 active. AID 485346, 2010;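 active = inhibition of at least 50% at 8 µM in the primary screen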
# Target sequence (O15151 whole entry, looked up): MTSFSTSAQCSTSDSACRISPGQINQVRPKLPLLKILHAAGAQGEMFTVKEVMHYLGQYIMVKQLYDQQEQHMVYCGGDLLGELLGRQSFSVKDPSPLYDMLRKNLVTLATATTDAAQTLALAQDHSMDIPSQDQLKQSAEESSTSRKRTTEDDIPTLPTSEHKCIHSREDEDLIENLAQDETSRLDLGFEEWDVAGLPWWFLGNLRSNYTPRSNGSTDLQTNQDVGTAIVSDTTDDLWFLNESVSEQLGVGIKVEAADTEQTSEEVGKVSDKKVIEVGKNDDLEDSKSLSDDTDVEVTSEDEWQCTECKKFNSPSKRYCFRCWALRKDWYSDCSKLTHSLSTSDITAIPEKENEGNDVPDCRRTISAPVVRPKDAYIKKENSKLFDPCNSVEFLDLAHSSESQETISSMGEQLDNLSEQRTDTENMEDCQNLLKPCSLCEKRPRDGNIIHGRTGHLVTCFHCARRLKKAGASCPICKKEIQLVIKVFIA
# Target sequence (Q00987 whole entry, looked up): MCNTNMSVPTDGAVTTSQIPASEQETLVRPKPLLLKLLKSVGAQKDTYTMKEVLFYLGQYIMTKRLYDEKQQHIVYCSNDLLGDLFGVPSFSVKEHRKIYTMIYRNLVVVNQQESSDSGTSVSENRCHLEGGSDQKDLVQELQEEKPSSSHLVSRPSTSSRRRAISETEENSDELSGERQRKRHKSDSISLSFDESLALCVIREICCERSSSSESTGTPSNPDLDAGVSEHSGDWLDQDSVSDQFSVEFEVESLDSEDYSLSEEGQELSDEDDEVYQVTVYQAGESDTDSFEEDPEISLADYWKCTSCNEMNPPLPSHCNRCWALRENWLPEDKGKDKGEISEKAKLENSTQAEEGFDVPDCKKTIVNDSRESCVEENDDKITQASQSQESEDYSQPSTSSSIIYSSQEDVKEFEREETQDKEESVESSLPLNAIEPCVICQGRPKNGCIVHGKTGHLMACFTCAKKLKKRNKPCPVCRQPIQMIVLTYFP
# MPTP inh: mitochondrial permeability transition pore inhibitors, primary screen, biochemical, isolated mouse mitochondria, absorbance. Ca2+ swelling absorbance, 30 min. inhibition, % at 10 µM. 1.4% of 360,000 active;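 active = inhibition of 50% or more, scaled per plate between neutral and stimulator controls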;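 note: 0% = DMSO wells given calcium and 100% = 1 mM EGTA wells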
# Calb FLC: C. albicans growth inhibition with fluconazole, primary screen, CaCi-2 strain, Alamar Blue fluorescence; 0.57% of 300,000 active; growth inhibition, % (concentration not given with the values); AID 1979, 2009; C. albicans CaCi-2 (fluconazole-resistant clinical isolate) + fluconazole, 48 h;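 active = growth inhibition above about 58% in most replicates, limit read from the data, passing the limit was not always enough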;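 note: all wells also contain fluconazole at 8 µg/ml as a sub-toxic cotreatment; 0% = median of DMSO wells and 100% = median of geldanamycin control wells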
# MPTP counter: fluorescence retest of MPTP screen hits in isolated mitochondria, single concentration | shares compounds with MPTP inh | membrane potential, Rhodamine 123 fluorescence | inhibition, % at 10 µM | 78% of 5,000 active | AID 624504, 2012; in the data active = inhibition above about 22%;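 note: 0% = DMSO vehicle and 100% = positive control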
# MPTP swell DR: mitochondrial permeability transition pore inhibitors, dose response, biochemical, absorbance, uHTS hits; shares compounds with MPTP inh; isolated mitochondria swelling; IC50, µM; 58% of 780 active; AID 651561, 2012; in the data active = IC50 below about 20 µM
# MPTP counter DR: fluorescent counter-screen in isolated mitochondria, dose response, counter-screen for MPTP inhibitor project, biochemical, fluorescence, uHTS hits. shares compounds with MPTP inh. isolated mitochondria counterscreen, fluorescence read-out. IC50, µM. 49% of 780 active; in the data active = IC50 below about 80 µM
# Active calls of the source: *; i = inactive; . = no result given.
SMILES,Beta cell apopt,CSC inhib,Mdm2-MdmX inh,MPTP inh,Calb FLC,MPTP counter,others
CCOc1ccccc1N1CCN(C(=O)Nc2ccc(F)c(Cl)c2)CC1,12,8,23,88*,-2,93*,
O=C1CCCCC(=O)[C@H](OC(=O)c2ccccc2)C[C@H](c2ccccc2)O1,.,.,.,0,.,.,
O=C1CN(C(=O)CN2CCN(S(=O)(=O)c3ccccc3F)CC2)c2ccccc2N1,.,.,.,0,.,.,
O=C(NCCc1ccc(Cl)cc1)Nc1cccc(Cl)c1,-5,-13,31,95*,-14,94*,
CCOC(=O)/C(C#N)=N/Nc1ccc(S(=O)(=O)N2CCc3ccccc32)cc1,36,38,33,89*,2,89*,
NC(Cc1ccc(Cl)cc1)c1csc(Nc2ccc(C(=O)NCCCO)cn2)n1 (stereo not given),.,.,.,-2,.,.,
CCCCOCCCNC(=O)C[C@@H]1C[C@@]2(C(=O)OC)CCCCC=C2N(CCc2ccc(OC)c(OC)c2)C1=O,.,.,.,1,.,.,
Cc1ccc(NC(=O)C2CCN(S(=O)(=O)c3ccc(N4CCCC4=O)cc3)CC2)cc1Cl,122*,0,29,102*,-5,108*,
N#Cc1c(NCCN)nc(-c2ccco2)c2c1CCCC2,16,7,27,92*,-12,-2,MPTP swell DR=13*;MPTP counter DR=>80
COC1(NS(=O)(=O)c2ccc(Br)cc2)C(C)=CC(=O)C=C1C,-1,-4,6,78*,5,4,MPTP swell DR=i;MPTP counter DR=>80
COC(=O)c1nc(NC(=O)c2ccc(Br)cc2)n[nH]1,-7,-5,3,77*,6,6,MPTP swell DR=>100;MPTP counter DR=>80
COc1ccc(-c2cc(CNc3nc(NCc4ccccc4OC)nc4ccsc34)on2)cc1,.,.,.,7,.,.,
N#C/C(=C(/O)CN1CCCCC1)c1nc(-c2ccc(Cl)cc2)cs1,-4,0,-12,1,4,.,
CC(Nc1nc(-c2ccc(F)cc2)cs1)c1nc2cc(Cl)c(Cl)cc2n1CCOCCO (stereo not given),7,-2,30,0,-5,.,
Fc1ccc(CNC(=S)Nc2ccc(OC(F)F)cc2)cc1,-9,-1,4,76*,-16,96*,
COc1ccc(Cn2c(-c3ccccc3C)nc3c(c(=O)c4ccccc4n3C)c2=O)cc1,5,-16,10,3,-2,.,
Cc1cc(-n2c(C)cc(C(=O)CSc3ncnc4ccccc34)c2C)no1,25,8,31,97*,0,88*,
Nc1[nH]c(C(=O)c2ccccc2)c(-c2cccnc2)c1C(=O)NCCc1ccc(Cl)cc1Cl,.,.,.,-1,.,.,
S=C(NCc1ccco1)Nc1cccc(Cl)c1,8,.,-26,60*,-17,73*,
CCn1c(=S)[nH]c2c(=O)n(C)c(=O)n(C)c21,.,.,.,0,.,.,
CCN(CC)C(=O)c1ccc(COc2ccc(Cl)c(C)c2)o1,10,6,4,91*,-3,85*,
O=C(Nc1cccc(F)c1)C1CCCN(S(=O)(=O)c2ccccc2)C1 (stereo not given),1,2,26,0,-4,.,
Cc1csc2c(N3CCN(C(=O)Nc4ccc(Cl)c(Cl)c4)CC3)ncnc12,-3,11,19,88*,3,80*,
